Shiga inhibitor – inhibitors of Shiga toxin in Vero cells; Vero cells, Shiga toxin protein synthesis inhibition reporter; inhibition, % at 38.7 µM; actives 9.2% (n = 290,000); AID 2315; in the data active = inhibition mostly above about 28%, no sharp cut-off; inactive = mostly below about 43%; also: 0% is about no effect
Pf growth 96h – P. falciparum growth inhibition at 96 hours; P. falciparum luciferase reporter growth, 96 h; Potency, µM (series often up to 28.7 µM), inactives show at the top dose activity change, negative = inhibition, most hits filed as inhibitors; actives 6.9% (n = 320,000); AID 504834; also: potency is read from the fitted curve at half-maximal effect; % is scaled to controls: 0 for no effect and ±100 for the full control effect
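Plates of compound plus infected erythrocytes (2% hematocrit, 0.05% parasitemia final) incubate 96 hours, 37 C, 5% CO2. Detection reagent added; reduced luminescence from the parasites' luciferase reporter flags inhibition.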
CHX counter – affects cycloheximide protein synthesis inhibition readout, counter-screen; cell reporter, cycloheximide protein synthesis inhibition counterscreen; max response, %; actives 12% (n = 300,000); AID 2314; in the data active = max response mostly above about 13%, no sharp cut-off; inactive = mostly below about 14%; also: read at 38.3 µM for the half of the compounds with a filed dose; 0% is about no effect
Pf growth 48h – inhibits P. falciparum growth in the first generation, 48 h; P. falciparum luciferase growth in erythrocytes, 48 h; Potency, µM (top dose mostly 28.7 µM), for inactives: at the top dose activity change, negative = inhibition, hits mostly inhibitors; actives 5.9% (n = 310,000); also: potency is read from the fitted curve at half-maximal effect; % is scaled to controls: 0 for no effect and ±100 for the full control effect
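In quantitative HTS format, infected erythrocytes bearing luciferase-reporter parasites were treated for a single generation at 37 C. Luminescence after adding detection reagent served as the growth measure.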
LASV entry inh – Lassa virus entry inhibition; Lassa virus pseudotype entry inhibition, cell reporter; actives 1.2% (n = 300,000); Potency, µM (doses to about 37.9 µM), for inactives: at the top dose activity change, negative = inhibition, usual class: inhibitors; AID 540256; calls by dose curve; tested in HEK293 cells; also: potency is read from the fitted curve at half-maximal effect; % is scaled to controls: 0 for no effect and ±100 for the full control effect; nearly all actives have a fitted effect of over 50% in size
Marburg entry inh – Marburg virus entry inhibition | actives 1.8% (n = 300,000) | Marburg virus pseudotyped entry inhibition, cell reporter | Potency, µM (series often up to 37.8 µM), inactives show top-dose activity change, negative = inhibition, most hits filed as inhibitors; calls by dose curve; tested in HEK293 cells; also: potency is read from the fitted curve at half-maximal effect; % is scaled to controls: 0 for no effect and ±100 for the full control effect
Starred values were filed as active, the others as inactive; ? = inconclusive; . = no result given; ! = not active in a repeat; [ ] = another dose, or the depositor's remark. A selection: hits, their analogues and other compounds. The true share with any hit is near 19%. Unless noted, calls follow the shape of the dose curve; as a rule, active = well fitted inhibition curve with a large enough effect; inconclusive = small, poorly fitted or top-dose-only effect, or another doubt; inactive = no such curve, though single readings can be large or run the other way.

SMILES	Shiga inhibitor	Pf growth 96h	CHX counter	Pf growth 48h	LASV entry inh	Marburg entry inh
Cc1ccccc1NC(=O)c1cccc(C(=O)Nc2ccccc2C)c1	.	.	.	.	-18.3%	18.2%[14.2 µM]
Cc1ccc(S(=O)(=O)CCC(=O)OCC(=O)NCc2ccccc2)cc1	.	63.4%	.	11.9%	-3.5%	17.1%
OC(CC#CCN1CCCC1)(c1ccccc1)c1ccccc1	-16.3	-26.4%	0.8	?	-28.2%	10µM*
N#CC12CCCCC1CC1CCCCC1(C#N)N2N (stereo not drawn)	24.5	?	10.8	13.1µM*	?	-9.1%
COc1ccc(S(=O)(=O)N2CCCCC2)cc1NC(=O)CN1CCN(C(C)=O)CC1	14.2	-0.2%	-4.1	?	13.6%[46.1 µM]	4.3%[46.1 µM]
O=C(CSc1nnnn1-c1ccccc1)N1CCN(C(=O)c2ccco2)CC1	-16.5	.	-3.6	-6.0%	-1.5%	20.8%
Cc1cc(C(=O)Nc2cccc3ccccc23)co1	27.6	?	14.2*	25.6%	-14.2%[46.1 µM]	-2.1%[46.1 µM]
CC#CCCc1nc2ccccc2c(=O)n1N	12.2	-27.8%	-2.4	8.0%	0.0%	0.3%
Cc1ccc2nsnc2c1NC(=O)Cc1ccc(Cl)cc1	-11.6	52.9%	-1.6	?	2.1%[46.1 µM]	14.7%[46.1 µM]
Cc1ccc2nc3c(c(Nc4ccccc4)c2c1)CCC3	-7.4	9.28µM*	-2.4	?	?	?
Cc1ccc(NC(=O)CCc2c(C)nn(-c3ccc(N4CCCCC4)nn3)c2C)cc1F	71.0*	0.0%	41.0*	34.4%	?	-9.1%[46.1 µM]
Cc1cccn2c(=O)c3c(nc12)N1CCCCCC1C1(C3)C(=O)N(C)C(=O)N(C)C1=O (stereo not drawn)	3.7	2.62µM*	-2.3	?	-15.5%	?
CC(C)(C)NC(=O)CN1CCC(O)(c2ccc3c(c2)OCO3)CC1	-5.3	-2.9%	-5.2	0.0%	1.1%	1.9%
Nc1nc2c(Cl)cc(Cl)cc2s1	39.7	39.4%	17.9	19.7%	18.8%[46.1 µM]	?
CC(=O)Nc1ccc(NC(=O)c2cccc(S(=O)(=O)N3CCCCCC3)c2)cc1	.	.	.	.	0.2%	-13.5%
COc1ccc(-c2ccc(N(C)C)cc2)cc1[C@H]1[C@@H]2C=CCC[C@@]2(C)C(=O)N1Cc1ccccc1	-2.6	9.28µM*	-2.6	9.28µM*	.	.
C/C=C\C(=O)Nc1cccc(C2=NOC3(C2)C[C@@H](C(N)=O)N(C(=O)COc2ccc(Cl)cc2)C3)c1 (stereo partly drawn)	38.2	?	-1.8	?	.	.
COc1cccc(CN2CCNC(=O)C2CC(=O)N2CCOc3ccccc3C2)c1OC (stereo not drawn)	10.8	51.8%	-3.9	?	0.2%	?
COc1ccc2cc(C(C)c3nc4ccccc4c(=O)n3N)ccc2c1 (stereo not drawn)	17.0	1.17µM*	-6.3	?	-5.7%	-18.2%
COc1cccc(C(=O)NCc2ccc(-c3nc4ccccc4s3)cc2)c1	70.3*	.	35.8*	0.0%	?	?
CCN(CC)C(=O)c1sc2nc(-c3ccccn3)[nH]c(=O)c2c1C	.	.	.	.	-16.0%	-20.1%[46.1 µM]
Cc1ccccc1C(=O)Nc1ccc(Br)cn1	90.5*	309.1%	49.1*	210.5%	-20.5%	?
CCOC(=O)N1CCC(NC(=O)CCc2nc(C3=CCN(C)CC3)no2)CC1	6.4	?	-3.9	0.7%	?	1.5%
Nc1ccccc1OCCOc1ccccc1N	31.3	46.6%	20.2*	.	29.6%	13.9%
Cn1cccc1C(=O)C(=O)Nc1ccccc1	90.9*	110.6%	42.6*	211.2%	?	?
SMILES	Shiga inhibitor	Pf growth 96h	CHX counter	Pf growth 48h	LASV entry inh	Marburg entry inh
O=C(Cc1ccccc1)N/N=C/c1ccc([N+](=O)[O-])s1	111.5*	8.28µM*	34.8	7.38µM*	?	?
COc1ccccc1-c1c(C)nn2c(C)cc(C)nc12	-3.0	13.1µM*	-2.4	-7.9%	.	.
COc1ccc(C(CNC(=O)c2oc3ccc(Br)cc3c2C)N2CCCCC2)cc1 (stereo not drawn)	4.6	-102.9%	7.1	?	-5.4%	-7.6%
O=c1cc(N2CCOCC2)oc2c(-c3ccccc3)cccc12	.	.	.	.	-18.0%	0.316µM*!
O=C(NNc1cccc(Cl)c1)c1cccnc1Cl	2.0	17.1%	-0.3	5.5%	-5.2%	0.4%
C/C=C/COC(=O)c1[nH]c2c(c1C)C(=O)CC(c1ccco1)C2 (stereo not drawn)	-11.1	-33.9%	-4.8	1.47µM*	?	?
N/C(=N\OC(=O)c1ccc(Cl)cc1Cl)c1ccccc1	127.2*	87.1%	56.3*	58.3%	8.2µM*	?
O=C(O)C1CCN(c2nc(-c3ccccc3)nc3c2oc2ccccc23)CC1	-18.3	11.7µM*	17.3	?	-7.8%	?
CC(C)(C)NC(=O)CN(C(=O)CNS(=O)(=O)c1ccc(Cl)cc1)c1ccc2c(c1)OCCO2	26.7	24.9%	9.4	-10.3%	-5.0%	2.7%[46.1 µM]
CCOC(=O)C1=C(C)N=c2s/c(=C/c3ccc(OCC(=O)O)cc3)c(=O)n2C1c1ccc(SC)cc1 (stereo not drawn)	13.2	?	-3.2	5.22µM*	.	.
COC1=C(Nc2ccccc2)C(=O)c2ccccc2C1=O	23.0*	1.85µM*	18.6*	5.86µM*	?	18.6%
N/C(=N\c1nc2c(c(=O)[nH]1)CCC2)Nc1cccc2ccccc12	-19.3	47.1%	0.9	?	-10.1%	?
CCOC(=O)c1ccc(NC(=O)Cn2ncc(Cl)c(Cl)c2=O)cc1	-18.0	-17.1%	-8.2	?	?	3.16µM*
COc1ccc([N+](=O)[O-])cc1NS(=O)(=O)c1cccc(C(=O)OC2CCOC2=O)c1 (stereo not drawn)	.	.	.	.	-0.1%	-9.9%
O=C(/C=C/c1ccc2c(c1)OCCCO2)c1ccccc1O	170.6*	234.0%	77.9*	199.0%	4.9%	?
C=CCn1c(-c2cccc(OCC)c2)n[nH]c1=S	-4.1	2.3%	-1.3	4.2%	8.6%[46.1 µM]	-0.1%[46.1 µM]
CN(C)/C=N/c1nc2nccc(-c3cccs3)n2n1	-3.4	?	11.1	289.2%	0.4%	6.2%[46.1 µM]
CCOc1ccc(N(CC(=O)Nc2ccc(OC)cc2)C2=NC3CS(=O)(=O)CC3S2)cc1 (stereo not drawn)	-4.6	13.1µM*	-1.4	5.9%	.	.
O=C(Nc1nc(-c2cc(Cl)sc2Cl)cs1)c1ccccc1	167.4*	?	49.5*	.	9.4%	?
CN(CC(=O)Nc1ccccc1Br)C(=O)c1ccccc1-c1nc2ccccc2s1	8.8	-5.6%	4.4	-11.6%	?	-29.2%
O=C(Nc1cccc(F)c1)Nc1ccc2c(c1)OCO2	85.0*	47.1%	59.1*	94.4%	-23.0%[46.1 µM]	?
O=c1c2ccccc2c(/C=N/c2ncn[nH]2)c(O)n1Cc1ccccc1	24.8	?	19.2	-15.2%	-17.5%[46.1 µM]	?
CC(C)c1ccc(C(=O)CSc2n[nH]c(-c3ccncc3)n2)cc1	15.0	2.62µM*	8.0	.	-25.6%	8.0%[46.1 µM]
CCCCOc1ccc(C(=O)NCCc2ccccc2)cc1	91.4*	2.62µM*	41.8*	27.2%	.	.
CCCCC1=CC2=CC(=O)C(C)(OC(=O)CC)C(=O)C2=CN1Cc1ccccc1 (stereo not drawn)	-7.6	?	-4.9	?	.	.
